Measured values published in the supplement of paper PMC10849652.
The full data set covers some 8,800 targets. This sample favours those with a hit. About 0.5% of all pairs of compound and target were hits.

Experiments:
Test in all cases: log2 fold change, soluble protein after heating vs DMSO (PISA); higher = thermal stabilisation; K562 lysate, 10 uM; active = over 0.2 and 3.5 SD of the protein, either way, in both replicates (recomputed)
alvocidib = compound: CN1CC[C@H](c2c(O)cc(O)c3c(=O)cc(-c4ccccc4Cl)oc23)[C@H](O)C1 [alvocidib]
Summary of the method: (§1)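 Quantification was by TMTpro 16plex LC-MS/MS with equalised channel sums, applied to the supernatant after 21,000xg for 90 min. Samples were crude K562 extract at 1 mg/mL protein in PBS pH 7.4 with 1 mM MgCl2, treated with 10 μM compound for 30 min, heated for 3 min across 48°C-58°C, pooled and brought to 0.5% NP-40 at 4°C. Values are log-two fold changes in thermal stability relative to solvent controls, from duplicates.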

Tubastatin A = compound: CN1CCc2c(c3ccccc3n2Cc2ccc(C(=O)NO)cc2)C1 [Tubastatin A]
Summary of the method: as §1

[1] = compound: CNC(=O)C1=CC=CC=C1NC2=NC(=NC=C2Cl)NC3=C(C=C(C=C3)N4CCOCC4)OC
Summary of the method: as §1

defactinib = compound: CNC(=O)c1ccc(Nc2ncc(C(F)(F)F)c(NCc3nccnc3N(C)S(C)(=O)=O)n2)cc1 [defactinib]
Summary of the method: as §1

[2] = compound: CNc1nc(-c2ccc3c(N)n[nH]c3c2)cc(N2C[C@@H](C(=O)NC3CCCCC3)CC[C@H]2C)n1
Summary of the method: as §1

encorafenib = compound: COC(=O)N[C@@H](C)CNc1nccc(-c2cn(C(C)C)nc2-c2cc(Cl)cc(NS(C)(=O)=O)c2F)n1 [encorafenib]
Summary of the method: as §1

[3] = compound: COC(=O)[C@H](CCSC)NC(=O)C1=C(C=C(C=C1)NC[C@H](CS)N)C2=CC=CC=C2
Summary of the method: as §1

alisertib = compound: COc1cc(Nc2ncc3c(n2)-c2ccc(Cl)cc2C(c2c(F)cccc2OC)=NC3)ccc1C(=O)O [alisertib]
Summary of the method: as §1

[4] = compound: COc1cc2nc(-c3cc(F)ccc3O)nc(N[C@@H]3CNC[C@H]3C(C)(C)O)c2cc1OC
Summary of the method: as §1

gefitinib = compound: COc1cc2ncnc(Nc3ccc(F)c(Cl)c3)c2cc1OCCCN1CCOCC1 [gefitinib]
Summary of the method: as §1

lapatinib = compound: CS(=O)(=O)CCNCc1ccc(-c2ccc3ncnc(Nc4ccc(OCc5cccc(F)c5)c(Cl)c4)c3c2)o1 [lapatinib]
Summary of the method: as §1

pictilisib = compound: CS(=O)(=O)N1CCN(Cc2cc3nc(-c4cccc5[nH]ncc45)nc(N4CCOCC4)c3s2)CC1 [pictilisib]
Summary of the method: as §1

crizotinib = compound: C[C@@H](Oc1cc(-c2cnn(C3CCNCC3)c2)cnc1N)c1c(Cl)ccc(F)c1Cl [crizotinib]
Summary of the method: as §1

[5] = compound: C[C@H](C1=CC=C(C=C1)C(=O)NC2=C3C=CNC3=NC=C2)N
Summary of the method: as §1

duvelisib = compound: C[C@H](Nc1ncnc2nc[nH]c12)c1cc2cccc(Cl)c2c(=O)n1-c1ccccc1 [duvelisib]
Summary of the method: as §1

gandotinib = compound: Cc1cc(Nc2cc(CN3CCOCC3)c3nc(C)c(Cc4ccc(Cl)cc4F)n3n2)n[nH]1 [gandotinib]
Summary of the method: as §1

tozasertib = compound: Cc1cc(Nc2cc(N3CCN(C)CC3)nc(Sc3ccc(NC(=O)C4CC4)cc3)n2)n[nH]1 [tozasertib]
Summary of the method: as §1

doramapimod = compound: Cc1ccc(-n2nc(C(C)(C)C)cc2NC(=O)Nc2ccc(OCCN3CCOCC3)c3ccccc23)cc1 [doramapimod]
Summary of the method: as §1

bafetinib = compound: Cc1ccc(NC(=O)c2ccc(CN3CC[C@H](N(C)C)C3)c(C(F)(F)F)c2)cc1Nc1nccc(-c2cncnc2)n1 [bafetinib]
Summary of the method: as §1

[6] = compound: Cc1cccc(CC(=O)N2CCc3c2ccc(-c2cn(C)c4ncnc(N)c24)c3F)n1
Summary of the method: as §1

Measured: log2 fold change

AGPAT1 (UniProt Q99943)
inactive: alvocidib -0.002 | Tubastatin A -0.015 | [1] 0.052 | defactinib -0.007 | [2] -0.033 | encorafenib 0.075 | [3] -0.016 | alisertib -0.015 | [4] -0.232 | gefitinib 0.028 | lapatinib -0.122 | pictilisib 0.009 | crizotinib -0.029 | [5] -0.019 | duvelisib 0.009 | gandotinib -0.034 | tozasertib 0.041 | doramapimod 0.028 | bafetinib -0.057 | [6] 0.091

ABHD11 (UniProt Q8NFV4)
Sequence of UniProt Q8NFV4 (Q8NFV4 whole entry, looked up): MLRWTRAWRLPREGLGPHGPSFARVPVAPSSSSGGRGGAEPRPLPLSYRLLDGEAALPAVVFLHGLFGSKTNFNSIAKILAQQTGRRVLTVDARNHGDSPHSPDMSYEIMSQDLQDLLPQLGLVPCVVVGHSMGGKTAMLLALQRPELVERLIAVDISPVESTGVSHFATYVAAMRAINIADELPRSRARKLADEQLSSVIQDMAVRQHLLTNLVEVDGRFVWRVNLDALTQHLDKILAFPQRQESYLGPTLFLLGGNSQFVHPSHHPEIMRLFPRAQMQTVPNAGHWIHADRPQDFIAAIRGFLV
active: gandotinib 0.853
inactive: alvocidib 0 | Tubastatin A 0.032 | [1] -0.066 | defactinib 0.034 | [2] 0.087 | encorafenib -0.028 | [3] 0.173 | alisertib -0.027 | [4] 0.022 | gefitinib 0.004 | lapatinib 0.024 | pictilisib 0.033 | crizotinib -0.019 | [5] -0.121 | duvelisib 0.028 | tozasertib 0.081 | doramapimod -0.034 | bafetinib 0.009 | [6] 0.05

ACYP1 (UniProt P07311)
Sequence of UniProt P07311 (P07311 whole entry, looked up): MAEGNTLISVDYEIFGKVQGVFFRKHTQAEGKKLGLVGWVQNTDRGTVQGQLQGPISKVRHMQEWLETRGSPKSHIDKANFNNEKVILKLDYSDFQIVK
active: [5] 0.236
inactive: alvocidib 0.084 | Tubastatin A 0.008 | [1] -0.002 | defactinib 0.014 | [2] -0.018 | encorafenib -0.018 | [3] -0.016 | alisertib 0.012 | [4] -0.008 | gefitinib 0.026 | lapatinib -0.001 | pictilisib -0.044 | crizotinib 0.024 | duvelisib 0.005 | gandotinib -0.051 | tozasertib 0.016 | doramapimod 0.009 | bafetinib 0.005 | [6] -0.091

ACADS (UniProt P16219)
inactive: alvocidib -0.011 | Tubastatin A -0.003 | [1] 0.019 | defactinib -0.011 | [2] 0.014 | encorafenib -0.034 | [3] 0.071 | alisertib -0.003 | [4] -0.037 | gefitinib -0.023 | lapatinib -0.004 | pictilisib -0.018 | crizotinib -0.027 | [5] -0.026 | duvelisib -0.003 | gandotinib 0.016 | tozasertib -0.013 | doramapimod 0.008 | bafetinib 0.037 | [6] 0.034

ACIN1 isoform 5 (UniProt Q9UKV3)
Sequence of UniProt Q9UKV3 (Q9UKV3 whole entry, looked up): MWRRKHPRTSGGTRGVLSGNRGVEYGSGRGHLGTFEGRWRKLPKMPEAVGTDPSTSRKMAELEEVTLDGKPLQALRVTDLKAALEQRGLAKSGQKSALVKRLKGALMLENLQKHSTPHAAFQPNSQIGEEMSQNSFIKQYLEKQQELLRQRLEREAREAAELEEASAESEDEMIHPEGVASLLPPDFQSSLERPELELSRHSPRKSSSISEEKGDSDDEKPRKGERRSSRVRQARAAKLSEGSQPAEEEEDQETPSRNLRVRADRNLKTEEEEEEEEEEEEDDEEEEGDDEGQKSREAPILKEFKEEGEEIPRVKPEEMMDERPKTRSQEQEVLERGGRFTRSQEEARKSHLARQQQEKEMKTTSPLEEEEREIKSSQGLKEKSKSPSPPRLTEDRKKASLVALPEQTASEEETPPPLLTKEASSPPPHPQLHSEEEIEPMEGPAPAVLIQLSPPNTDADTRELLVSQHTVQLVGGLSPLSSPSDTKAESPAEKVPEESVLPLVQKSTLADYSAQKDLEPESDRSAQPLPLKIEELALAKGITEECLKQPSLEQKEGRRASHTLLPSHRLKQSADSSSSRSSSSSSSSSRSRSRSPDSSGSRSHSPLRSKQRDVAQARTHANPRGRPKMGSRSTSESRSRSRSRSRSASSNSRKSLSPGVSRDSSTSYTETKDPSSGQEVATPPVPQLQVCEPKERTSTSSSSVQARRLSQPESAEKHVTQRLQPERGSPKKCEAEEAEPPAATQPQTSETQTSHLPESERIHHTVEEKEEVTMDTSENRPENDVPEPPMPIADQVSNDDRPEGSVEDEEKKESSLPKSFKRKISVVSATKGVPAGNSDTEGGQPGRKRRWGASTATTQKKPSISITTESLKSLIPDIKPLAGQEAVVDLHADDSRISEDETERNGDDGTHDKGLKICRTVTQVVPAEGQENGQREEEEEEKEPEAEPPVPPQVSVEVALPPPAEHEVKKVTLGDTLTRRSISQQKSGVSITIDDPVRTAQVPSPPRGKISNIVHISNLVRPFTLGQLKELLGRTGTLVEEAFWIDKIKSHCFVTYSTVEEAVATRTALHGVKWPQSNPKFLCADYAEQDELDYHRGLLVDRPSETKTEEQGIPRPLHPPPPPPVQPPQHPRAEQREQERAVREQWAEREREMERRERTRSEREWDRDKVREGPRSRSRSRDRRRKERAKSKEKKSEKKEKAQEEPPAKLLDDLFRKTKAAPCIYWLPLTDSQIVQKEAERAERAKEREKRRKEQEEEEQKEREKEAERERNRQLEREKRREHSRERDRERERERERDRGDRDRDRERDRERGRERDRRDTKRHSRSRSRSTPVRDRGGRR
inactive: alvocidib -0.038 | Tubastatin A 0.039 | [1] -0.034 | defactinib -0.009 | [2] 0.053 | encorafenib -0.004 | [3] -0.01 | alisertib 0.032 | [4] -0.003 | gefitinib 0.001 | lapatinib 0.012 | pictilisib -0.024 | crizotinib 0.034 | [5] 0.022 | duvelisib -0.002 | gandotinib -0.003 | tozasertib 0.003 | doramapimod 0.01 | bafetinib -0.013 | [6] 0.002

ARL15 (UniProt Q9NXU5)
Sequence of UniProt Q9NXU5 (Q9NXU5 whole entry, looked up): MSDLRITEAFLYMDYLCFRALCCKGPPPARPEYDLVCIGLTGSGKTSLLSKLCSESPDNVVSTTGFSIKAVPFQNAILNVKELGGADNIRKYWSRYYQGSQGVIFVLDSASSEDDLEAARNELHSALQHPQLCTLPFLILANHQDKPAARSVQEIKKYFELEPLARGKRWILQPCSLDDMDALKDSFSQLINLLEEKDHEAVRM
inactive: alvocidib 0.177 | Tubastatin A -0.002 | [1] -0.013 | defactinib -0.013 | [2] -0.021 | encorafenib 0.037 | [3] -0.211 | alisertib 0.005 | [4] 0 | gefitinib -0.057 | lapatinib -0.001 | pictilisib 0.097 | crizotinib 0 | duvelisib -0.004 | gandotinib -0.098 | tozasertib 0.023 | doramapimod 0.06 | bafetinib 0.225 | [6] -0.118
active: [5] 0.682

AP4B1 (UniProt Q9Y6B7)
inactive: alvocidib -0.053 | Tubastatin A -0.021 | [1] -0.051 | defactinib -0.001 | [2] 0.041 | encorafenib 0.057 | [3] -0.01 | alisertib -0.014 | [4] -0.121 | gefitinib 0.031 | lapatinib 0.064 | pictilisib -0.142 | crizotinib 0.025 | [5] -0.106 | duvelisib -0.058 | gandotinib -0.023 | tozasertib -0.011 | doramapimod 0.019 | bafetinib -0.079 | [6] 0.135

ANKRD52 (UniProt Q8NB46)
inactive: alvocidib -0.002 | Tubastatin A -0.132 | [1] -0.003 | defactinib 0.076 | [2] 0.014 | encorafenib 0.047 | [3] 0.11 | alisertib 0.005 | [4] 0 | gefitinib 0.039 | lapatinib -0.133 | pictilisib -0.036 | crizotinib -0.11 | [5] -0.004 | duvelisib 0.01 | gandotinib 0.012 | tozasertib 0 | doramapimod 0.001 | bafetinib -0.071 | [6] 0.034

APOB (UniProt P04114)
inactive: alvocidib -0.078 | Tubastatin A 0.099 | [1] -0.021 | defactinib -0.04 | [2] 0.264 | encorafenib -0.008 | [3] 0.003 | alisertib -0.024 | [4] 0.023 | gefitinib 0.014 | lapatinib 0.054 | pictilisib 0.004 | crizotinib -0.003 | [5] -0.182 | duvelisib 0.104 | gandotinib 0.084 | tozasertib 0.015 | doramapimod 0.024 | bafetinib -0.091 | [6] 0.06

ALDH1L2 (UniProt Q3SY69)
Sequence of UniProt Q3SY69 (Q3SY69 whole entry, looked up): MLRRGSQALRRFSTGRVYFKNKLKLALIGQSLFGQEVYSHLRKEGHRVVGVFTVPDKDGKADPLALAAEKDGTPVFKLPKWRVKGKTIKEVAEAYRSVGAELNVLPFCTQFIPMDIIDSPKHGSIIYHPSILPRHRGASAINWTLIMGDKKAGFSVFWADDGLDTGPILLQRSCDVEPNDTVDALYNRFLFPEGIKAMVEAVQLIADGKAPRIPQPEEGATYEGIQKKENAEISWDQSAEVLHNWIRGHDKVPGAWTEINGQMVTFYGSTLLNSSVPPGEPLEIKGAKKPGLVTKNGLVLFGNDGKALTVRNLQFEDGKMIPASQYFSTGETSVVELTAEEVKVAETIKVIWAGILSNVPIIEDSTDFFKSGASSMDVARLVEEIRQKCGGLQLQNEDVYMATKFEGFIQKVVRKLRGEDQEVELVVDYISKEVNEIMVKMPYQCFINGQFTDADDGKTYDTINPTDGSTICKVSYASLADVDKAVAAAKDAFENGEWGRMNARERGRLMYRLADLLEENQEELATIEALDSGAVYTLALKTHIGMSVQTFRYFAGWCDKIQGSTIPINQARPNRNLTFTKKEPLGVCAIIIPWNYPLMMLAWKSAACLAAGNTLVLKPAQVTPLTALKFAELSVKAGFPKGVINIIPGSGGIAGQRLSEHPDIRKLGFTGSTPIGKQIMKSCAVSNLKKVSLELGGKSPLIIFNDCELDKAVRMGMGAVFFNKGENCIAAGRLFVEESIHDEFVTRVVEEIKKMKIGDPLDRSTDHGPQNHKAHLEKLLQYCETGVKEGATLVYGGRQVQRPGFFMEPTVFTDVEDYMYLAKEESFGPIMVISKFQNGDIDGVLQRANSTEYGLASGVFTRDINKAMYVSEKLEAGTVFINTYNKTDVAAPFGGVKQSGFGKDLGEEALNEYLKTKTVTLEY
inactive: alvocidib -0.04 | Tubastatin A -0.03 | [1] -0.028 | defactinib -0.04 | [2] -0.021 | encorafenib -0.002 | alisertib -0.039 | [4] 0.039 | gefitinib 0.017 | lapatinib 0.029 | pictilisib -0.01 | crizotinib -0.032 | [5] -0.066 | duvelisib 0.003 | gandotinib 0.039 | tozasertib 0.032 | doramapimod 0.005 | bafetinib -0.029 | [6] 0.083
active: [3] 0.288

ANKRD30B (UniProt Q9BXX2)
inactive: alvocidib -0.307 | Tubastatin A 0.007 | [1] -0.01 | defactinib -0.155 | [2] 0.284 | encorafenib -0.113 | [3] 0.164 | alisertib -0.002 | [4] -0.067 | gefitinib -0.036 | lapatinib -0.049 | pictilisib -0.068 | duvelisib 0.087 | gandotinib 0.337 | tozasertib -0.005 | bafetinib -0.163 | [6] 0.397
active: [5] -0.558

ARHGEF1 (UniProt M0QZR4)
inactive: alvocidib 0.011 | Tubastatin A -0.085 | [1] 0.016 | defactinib -0.005 | [2] -0.016 | encorafenib 0.022 | [3] 0.063 | alisertib 0.001 | [4] -0.01 | gefitinib -0.014 | lapatinib 0.006 | pictilisib -0.011 | crizotinib -0.041 | [5] -0.038 | duvelisib -0.007 | gandotinib -0.012 | tozasertib 0.029 | doramapimod 0.02 | bafetinib -0.019 | [6] 0.106

AK4 (UniProt P27144)
Sequence of UniProt P27144 (P27144 whole entry, looked up): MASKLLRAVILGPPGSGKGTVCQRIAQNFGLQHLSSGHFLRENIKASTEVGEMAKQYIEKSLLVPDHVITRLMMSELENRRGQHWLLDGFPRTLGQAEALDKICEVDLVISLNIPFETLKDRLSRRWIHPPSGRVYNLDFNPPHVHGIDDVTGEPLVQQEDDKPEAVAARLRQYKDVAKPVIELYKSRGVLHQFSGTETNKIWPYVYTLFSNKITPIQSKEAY
inactive: alvocidib 0.025 | Tubastatin A 0.036 | [1] -0.008 | defactinib 0.003 | [2] 0.009 | encorafenib 0.006 | [3] -0.07 | alisertib 0.026 | [4] -0.034 | gefitinib -0.043 | lapatinib -0.003 | pictilisib -0.033 | crizotinib 0.028 | [5] -0.027 | duvelisib 0.014 | gandotinib -0.019 | tozasertib 0.052 | doramapimod 0.03 | bafetinib -0.024 | [6] 0.012

ANP32A (UniProt P39687)
Sequence of UniProt P39687 (P39687 whole entry, looked up): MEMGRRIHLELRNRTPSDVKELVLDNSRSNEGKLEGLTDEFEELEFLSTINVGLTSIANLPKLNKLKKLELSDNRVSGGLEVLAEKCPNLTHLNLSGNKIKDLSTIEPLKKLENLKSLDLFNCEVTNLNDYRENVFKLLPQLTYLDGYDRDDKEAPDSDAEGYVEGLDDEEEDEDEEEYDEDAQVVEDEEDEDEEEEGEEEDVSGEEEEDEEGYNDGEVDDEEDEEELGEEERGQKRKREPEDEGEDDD
inactive: alvocidib -0.039 | Tubastatin A 0.027 | [1] -0.006 | defactinib 0.016 | [2] -0.056 | encorafenib -0.024 | [3] -0.048 | alisertib 0.018 | [4] -0.014 | gefitinib -0.007 | lapatinib 0.068 | pictilisib -0.001 | crizotinib 0 | [5] -0.063 | duvelisib -0.003 | gandotinib 0.065 | tozasertib 0.014 | doramapimod 0.096 | bafetinib 0.126 | [6] 0

ARHGAP6 (UniProt O43182)
Sequence of UniProt O43182 (O43182 whole entry, looked up): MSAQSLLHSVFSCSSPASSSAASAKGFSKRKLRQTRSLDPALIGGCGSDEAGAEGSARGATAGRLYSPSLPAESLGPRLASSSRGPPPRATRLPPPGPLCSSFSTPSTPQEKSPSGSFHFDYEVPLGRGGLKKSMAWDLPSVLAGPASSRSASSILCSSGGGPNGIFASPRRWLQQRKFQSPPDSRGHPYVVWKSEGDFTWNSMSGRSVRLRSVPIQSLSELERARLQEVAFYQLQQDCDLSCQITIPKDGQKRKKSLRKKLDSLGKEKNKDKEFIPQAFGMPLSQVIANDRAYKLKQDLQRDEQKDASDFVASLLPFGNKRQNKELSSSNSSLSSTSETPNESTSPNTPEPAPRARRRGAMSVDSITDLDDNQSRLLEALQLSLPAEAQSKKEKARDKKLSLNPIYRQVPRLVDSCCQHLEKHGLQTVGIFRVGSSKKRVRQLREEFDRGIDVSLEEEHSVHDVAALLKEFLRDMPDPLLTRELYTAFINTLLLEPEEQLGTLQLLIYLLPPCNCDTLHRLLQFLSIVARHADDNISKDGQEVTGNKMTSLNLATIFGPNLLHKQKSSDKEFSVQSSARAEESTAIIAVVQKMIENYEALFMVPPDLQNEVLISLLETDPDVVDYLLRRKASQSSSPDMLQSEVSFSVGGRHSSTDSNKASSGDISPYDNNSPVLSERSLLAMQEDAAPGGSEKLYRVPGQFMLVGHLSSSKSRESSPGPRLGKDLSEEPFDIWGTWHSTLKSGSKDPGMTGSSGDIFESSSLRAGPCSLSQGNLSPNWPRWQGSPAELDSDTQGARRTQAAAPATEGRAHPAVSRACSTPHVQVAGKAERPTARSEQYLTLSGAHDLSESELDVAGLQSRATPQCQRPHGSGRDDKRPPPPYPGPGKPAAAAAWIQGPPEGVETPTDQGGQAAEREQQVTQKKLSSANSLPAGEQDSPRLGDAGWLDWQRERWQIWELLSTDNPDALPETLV
inactive: alvocidib 0.003 | Tubastatin A -0.201 | [1] 0.129 | defactinib 0.012 | [2] -0.017 | encorafenib 0.06 | [3] 0.063 | alisertib 0.017 | [4] -0.012 | gefitinib -0.069 | lapatinib 0.006 | pictilisib 0.012 | crizotinib -0.038 | [5] 0.106 | duvelisib 0.001 | gandotinib -0.097 | tozasertib 0.004 | doramapimod -0.003 | bafetinib -0.055 | [6] -0.022

AMDHD2 isoform 3 (UniProt Q9Y303)
Sequence of UniProt Q9Y303 (Q9Y303 whole entry, looked up): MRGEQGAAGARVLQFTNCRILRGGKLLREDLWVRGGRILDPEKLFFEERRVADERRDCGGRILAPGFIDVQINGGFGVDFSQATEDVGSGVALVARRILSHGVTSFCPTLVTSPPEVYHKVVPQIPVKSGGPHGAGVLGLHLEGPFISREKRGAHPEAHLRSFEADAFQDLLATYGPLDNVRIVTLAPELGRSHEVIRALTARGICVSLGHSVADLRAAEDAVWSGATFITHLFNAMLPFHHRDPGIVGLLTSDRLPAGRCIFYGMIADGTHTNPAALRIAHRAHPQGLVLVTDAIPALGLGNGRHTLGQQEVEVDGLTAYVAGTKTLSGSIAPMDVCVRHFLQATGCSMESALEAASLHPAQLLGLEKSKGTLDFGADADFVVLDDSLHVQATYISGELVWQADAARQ
inactive: alvocidib -0.016 | Tubastatin A 0 | [1] 0.018 | defactinib 0.014 | [2] 0.018 | encorafenib -0.028 | [3] 0.1 | alisertib 0.023 | [4] -0.013 | gefitinib 0.034 | lapatinib 0.014 | pictilisib -0.081 | crizotinib 0.025 | [5] 0.006 | duvelisib -0.043 | gandotinib 0.008 | tozasertib -0.013 | doramapimod 0.003 | bafetinib 0.093 | [6] 0.009
